# Measurements as given in PubChem BioAssay (Tox21).
# Records with an inconclusive call do not appear. A call without a number means that no potency is given here. Calls of active or inactive are those of the source. The call rests on the fitted dose curve.
# Assay: Nuclear factor erythroid 2-related factor 2/antioxidant responsive element (Nrf2/ARE) small molecule agonists: luciferase reporter gene qHTS assay in human keratinocytes (AID 1919969); further: nearly all actives have a fitted effect of over 35% in size
# Conditions: KeratinoSens HaCaT ARE-luciferase, luminescence, 24 h; series mostly up to 92.4 µM
smiles,measurement,value
CC(C)CCCC(C)CC=O (stereo unspecified),Potency,inactive
